Reference: the supplement of paper PMC10077471
Whole data set: some 1,900 compounds, median “excess over highest single agent (ExcessHSA) synergy score, 6x6 matrix” near -83, cut for the lowest 2% near -370. Shown is part of a subset that was picked to be rich in the lowest values.

The compounds below were run on NCI-H446 (assay: excess over highest single agent (ExcessHSA) synergy score, 6x6 matrix; higher = less synergy (more negative = stronger synergy)). Details: 72 h; CellTiter-Glo viability.

Compound	excess over highest single agent
CC(=O)N1CCN(c2ccc(OCc3nn(C)c(C)c3-c3cccc4c(CCCOc5cccc6ccccc56)c(C(=O)O)n(Cc5cccnc5)c34)cc2)CC1 + Cc1sc2c(c1C)C(c1ccc(Cl)cc1)=N[C@@H](CC(=O)OC(C)(C)C)c1nnc(C)n1-2 [NCGC00250412-19]	97.8
O=c1c(-c2ccc(O)cc2)coc2cc(O[C@@H]3O[C@H](CO)[C@@H](O)[C@H](O)[C@H]3O)ccc12 + Cc1sc2c(c1C)C(c1ccc(Cl)cc1)=N[C@@H](CC(=O)OC(C)(C)C)c1nnc(C)n1-2 [NCGC00250412-19]	-180
O=c1[nH]c(=O)n([C@H]2C[C@H](O)[C@@H](CO)O2)cc1F + Cc1sc2c(c1C)C(c1ccc(Cl)cc1)=N[C@@H](CC(=O)OC(C)(C)C)c1nnc(C)n1-2 [NCGC00250412-19]	-390
Oc1ccc2ccccc2c1SSc1c(O)ccc2ccccc12 + Cc1sc2c(c1C)C(c1ccc(Cl)cc1)=N[C@@H](CC(=O)OC(C)(C)C)c1nnc(C)n1-2 [NCGC00250412-19]	56.9
Cc1nnc(C(C)C)n1[C@H]1C[C@H]2CC[C@@H](C1)N2CC[C@H](NC(=O)C1CCC(F)(F)CC1)c1ccccc1 + Cc1sc2c(c1C)C(c1ccc(Cl)cc1)=N[C@@H](CC(=O)OC(C)(C)C)c1nnc(C)n1-2 [NCGC00250412-19]	-88.4
O=c1[nH]c(=O)n([C@H]2C[C@H](O)[C@@H](CO)O2)cc1I + Cc1sc2c(c1C)C(c1ccc(Cl)cc1)=N[C@@H](CC(=O)OC(C)(C)C)c1nnc(C)n1-2 [NCGC00250412-19]	-172
Nc1ccn([C@@H]2O[C@H](CO)[C@@H](O)C2(F)F)c(=O)n1 + Cc1sc2c(c1C)C(c1ccc(Cl)cc1)=N[C@@H](CC(=O)OC(C)(C)C)c1nnc(C)n1-2 [NCGC00250412-19]	-379
CC1CCN(c2cc(N3CCN(C)CC3)ccc2NC(=O)c2cc(C#N)c[nH]2)CC1 + Cc1sc2c(c1C)C(c1ccc(Cl)cc1)=N[C@@H](CC(=O)OC(C)(C)C)c1nnc(C)n1-2 [NCGC00250412-19]	106
CN(C)c1ccc2cc(C(=O)N[C@@H](CCCN=C(N)CCl)C(=O)NCc3ccccc3)ccc2c1 + Cc1sc2c(c1C)C(c1ccc(Cl)cc1)=N[C@@H](CC(=O)OC(C)(C)C)c1nnc(C)n1-2 [NCGC00250412-19]	-202
COc1ccccc1[C@H](c1cccc2ccccc12)[C@@](C)(C#N)C(=O)N1CCC(c2cccc(C(F)(F)F)c2)CC1 + Cc1sc2c(c1C)C(c1ccc(Cl)cc1)=N[C@@H](CC(=O)OC(C)(C)C)c1nnc(C)n1-2 [NCGC00250412-19]	-352
COc1cc(CCc2cc(NC(=O)c3ccc(N4CC(C)NC(C)C4)cc3)n[nH]2)cc(OC)c1 (configuration not stated) + Cc1sc2c(c1C)C(c1ccc(Cl)cc1)=N[C@@H](CC(=O)OC(C)(C)C)c1nnc(C)n1-2 [NCGC00250412-19]	-88.8
COc1cccc2c1CCCC2CCCN1CCN(C2CCCCC2)CC1 (configuration not stated) + Cc1sc2c(c1C)C(c1ccc(Cl)cc1)=N[C@@H](CC(=O)OC(C)(C)C)c1nnc(C)n1-2 [NCGC00250412-19]	-180
O=c1cc(N2CCOCC2)oc2c(-c3cccc4c3sc3ccccc34)cccc12 + Cc1sc2c(c1C)C(c1ccc(Cl)cc1)=N[C@@H](CC(=O)OC(C)(C)C)c1nnc(C)n1-2 [NCGC00250412-19]	-318
CC(=O)O/N=C1/C(c2c(O)[nH]c3cc(Br)ccc23)=Nc2ccccc21 + Cc1sc2c(c1C)C(c1ccc(Cl)cc1)=N[C@@H](CC(=O)OC(C)(C)C)c1nnc(C)n1-2 [NCGC00250412-19]	54.4
Cc1cc(SCc2sc(-c3ccc(C(F)(F)F)cc3)nc2C)ccc1OCC(=O)O + Cc1sc2c(c1C)C(c1ccc(Cl)cc1)=N[C@@H](CC(=O)OC(C)(C)C)c1nnc(C)n1-2 [NCGC00250412-19]	-98.3
CN(C)CC(=O)N1CCC(c2ccc(NC(=O)c3ncc(C#N)[nH]3)c(C3=CCCCC3)c2)CC1 + Cc1sc2c(c1C)C(c1ccc(Cl)cc1)=N[C@@H](CC(=O)OC(C)(C)C)c1nnc(C)n1-2 [NCGC00250412-19]	53.2
CC1(C)CC(=O)c2c(C(F)(F)F)nn(-c3ccc(C(N)=O)c(N[C@H]4CC[C@H](OC(=O)CN)CC4)c3)c2C1 + Cc1sc2c(c1C)C(c1ccc(Cl)cc1)=N[C@@H](CC(=O)OC(C)(C)C)c1nnc(C)n1-2 [NCGC00250412-19]	-482
NS(=O)(=O)c1ccc(Nc2nc(OCC3CCCCC3)c3[nH]cnc3n2)cc1 + Cc1sc2c(c1C)C(c1ccc(Cl)cc1)=N[C@@H](CC(=O)OC(C)(C)C)c1nnc(C)n1-2 [NCGC00250412-19]	-148
CCN(CC)CCn1c(=O)c(Cc2ccc(OC)cc2)nc2ccccc21 + Cc1sc2c(c1C)C(c1ccc(Cl)cc1)=N[C@@H](CC(=O)OC(C)(C)C)c1nnc(C)n1-2 [NCGC00250412-19]	-47.3

Compound	excess over highest single agent
O=c1cc(N2CCOCC2)oc2c(-c3ccccc3)cccc12 + Cc1sc2c(c1C)C(c1ccc(Cl)cc1)=N[C@@H](CC(=O)OC(C)(C)C)c1nnc(C)n1-2 [NCGC00250412-19]	83.7
Cc1c(NC(=O)c2ccc(C(C)(C)C)cc2)cccc1-c1cn(C)c(=O)c(Nc2ccc(C(=O)N3CCOCC3)cc2)n1 + Cc1sc2c(c1C)C(c1ccc(Cl)cc1)=N[C@@H](CC(=O)OC(C)(C)C)c1nnc(C)n1-2 [NCGC00250412-19]	-90.9
NC1(Cc2ccc(Cl)cc2)CCN(c2ncnc3[nH]ccc23)CC1 + Cc1sc2c(c1C)C(c1ccc(Cl)cc1)=N[C@@H](CC(=O)OC(C)(C)C)c1nnc(C)n1-2 [NCGC00250412-19]	-66
COc1ccc(Nc2nccc(NCCO)n2)cc1 + Cc1sc2c(c1C)C(c1ccc(Cl)cc1)=N[C@@H](CC(=O)OC(C)(C)C)c1nnc(C)n1-2 [NCGC00250412-19]	81.9
Nc1ccn([C@@H]2O[C@H](CO)[C@@H](O)[C@@H]2O)c(=O)n1 + Cc1sc2c(c1C)C(c1ccc(Cl)cc1)=N[C@@H](CC(=O)OC(C)(C)C)c1nnc(C)n1-2 [NCGC00250412-19]	-107
c1ccc2c(CCNc3ccc(Nc4ccncc4)cc3)c[nH]c2c1 + Cc1sc2c(c1C)C(c1ccc(Cl)cc1)=N[C@@H](CC(=O)OC(C)(C)C)c1nnc(C)n1-2 [NCGC00250412-19]	-76.1
O=C1NC(=O)C(c2cnc3ccccn23)=C1c1cn2c3c(cccc13)CN(C(=O)N1CCOCC1)CC2 + Cc1sc2c(c1C)C(c1ccc(Cl)cc1)=N[C@@H](CC(=O)OC(C)(C)C)c1nnc(C)n1-2 [NCGC00250412-19]	-24.9
CCN1CCN(CC(=O)Nc2ccc(-c3cccc4c(=O)cc(N5CCOCC5)oc34)c3sc4ccccc4c23)CC1 + Cc1sc2c(c1C)C(c1ccc(Cl)cc1)=N[C@@H](CC(=O)OC(C)(C)C)c1nnc(C)n1-2 [NCGC00250412-19]	-383
CC1(C)CC(=O)c2c(C(F)(F)F)nn(-c3ccc(C(N)=O)c(N[C@H]4CC[C@H](O)CC4)c3)c2C1 + Cc1sc2c(c1C)C(c1ccc(Cl)cc1)=N[C@@H](CC(=O)OC(C)(C)C)c1nnc(C)n1-2 [NCGC00250412-19]	-379
O=C1NC(=O)/C(=C/c2ccc3nccc(-c4ccncc4)c3c2)S1 + Cc1sc2c(c1C)C(c1ccc(Cl)cc1)=N[C@@H](CC(=O)OC(C)(C)C)c1nnc(C)n1-2 [NCGC00250412-19]	-177
Cc1cc(OCCCS(C)(=O)=O)cc(C)c1-c1cccc(COc2ccc3c(c2)OC[C@H]3CC(=O)O)c1 + Cc1sc2c(c1C)C(c1ccc(Cl)cc1)=N[C@@H](CC(=O)OC(C)(C)C)c1nnc(C)n1-2 [NCGC00250412-19]	-123
Cc1cn([C@@H]2C[C@@H](O)[C@H](CO)O2)c(=O)[nH]c1=O + Cc1sc2c(c1C)C(c1ccc(Cl)cc1)=N[C@@H](CC(=O)OC(C)(C)C)c1nnc(C)n1-2 [NCGC00250412-19]	21.8
O=C(CC12CC3CC(CC(C3)C1)C2)Nc1cccc2nc(NCCNCCO)ccc12 + Cc1sc2c(c1C)C(c1ccc(Cl)cc1)=N[C@@H](CC(=O)OC(C)(C)C)c1nnc(C)n1-2 [NCGC00250412-19]	-112
CCCNC(=O)[C@H]1O[C@@H]1C(=O)N[C@H](C(=O)N1CCC[C@H]1C(=O)OC)[C@@H](C)CC + Cc1sc2c(c1C)C(c1ccc(Cl)cc1)=N[C@@H](CC(=O)OC(C)(C)C)c1nnc(C)n1-2 [NCGC00250412-19]	-117
CN(C)c1ccc(C2Nc3ccc4ccccc4c3C3=C2C(=O)CC(C)(C)C3)cc1Br (configuration not stated) + Cc1sc2c(c1C)C(c1ccc(Cl)cc1)=N[C@@H](CC(=O)OC(C)(C)C)c1nnc(C)n1-2 [NCGC00250412-19]	-30.1
Nc1ccn([C@@H]2O[C@H](CO)[C@@H](O)[C@H]2O)c(=O)n1 + Cc1sc2c(c1C)C(c1ccc(Cl)cc1)=N[C@@H](CC(=O)OC(C)(C)C)c1nnc(C)n1-2 [NCGC00250412-19]	-268
NS(=O)(=O)OC[C@@H]1C[C@@H](n2ccc3c(N[C@H]4CCc5ccccc54)ncnc32)C[C@@H]1O + Cc1sc2c(c1C)C(c1ccc(Cl)cc1)=N[C@@H](CC(=O)OC(C)(C)C)c1nnc(C)n1-2 [NCGC00250412-19]	-544
FC(F)(F)c1ccc(Nc2nc3ccc(Oc4ccnc(-c5ncc(C(F)(F)F)[nH]5)c4)cc3[nH]2)cc1 + Cc1sc2c(c1C)C(c1ccc(Cl)cc1)=N[C@@H](CC(=O)OC(C)(C)C)c1nnc(C)n1-2 [NCGC00250412-19]	-7.92
